Assay results published in PubChem BioAssay AID1159580 (chemical genetic matrix, 2015).
Where “and” joins values, the source holds several entries; their conditions need not be identical. Equal entries are not always repeated. Hit rate of the full screen: of about 5,500 compounds, about 2,000 (36%) were called active. Another 18% or so got no clear call; they are omitted. Rule as the data show it: active = normalized growth mostly below about 0.91 (no sharp cut-off); inconclusive = no clear call, values can overlap the other calls; inactive = mostly above about 0.92. The list shows a part of the results.

Assay: chemical genetic growth profiling, strain panel (AID 1159580);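 also: tested at 20 µM; growth read once vehicle control cultures reached saturation at 30 °C; 1 = growth at the plate median or of vehicle wells; lower values mean less growth of the strain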
Settings: S. cerevisiae deletion strains, growth OD

Measured: normalized growth

CC(C)C(=O)Nc1ccc([N+](=O)[O-])c(C(F)(F)F)c1
inactive: locus YAL013W, strain DEP1, stronger effect = lower value 0.995 | locus YAL021C, strain ccr4, stronger effect = lower value 1.03 | locus YAL026C, strain drs2, stronger effect = lower value 1.01 | locus YAL030W, strain snc1, stronger effect = lower value 1.02 | locus YAL040C, strain CLN3, stronger effect = lower value 0.959 | locus YBL061C, strain skt5, stronger effect = lower value 1.02 | locus YBR009C, strain hhf1, stronger effect = lower value 1.03 | locus YBR021W, strain FUR4, stronger effect = lower value 0.929 | locus YBR023C, strain chs3, stronger effect = lower value 1.03 | locus YBR171W, strain sec66, stronger effect = lower value 1.04 | locus YBR229C, strain ROT2, stronger effect = lower value 0.99 | locus YBR231C, strain swc5, stronger effect = lower value 0.994 | locus YBR279W, strain paf1, stronger effect = lower value 1.02 | locus YCL011C, strain gbp2, stronger effect = lower value 1.02 | locus YCL016C, strain dcc1, stronger effect = lower value 1.01 | locus YCL029C, strain bik1, stronger effect = lower value 0.99 | locus YCL061C, strain MRC1 (second series), stronger effect = lower value 0.999 | locus YCL069W, strain vba3, stronger effect = lower value 1.02 | locus YCR088W, strain abp1, stronger effect = lower value 1.01 | locus YDL005C, strain med2, stronger effect = lower value 1.03 | locus YDL035C, strain GPR1, stronger effect = lower value 0.993 | locus YDL040C, strain nat1, stronger effect = lower value 1.02 | locus YDL074C, strain BRE1, stronger effect = lower value 0.946 | locus YDL101C, strain DUN1, stronger effect = lower value 0.993 | locus YDL134C, strain PPH21, stronger effect = lower value 0.991 | locus YDL185W, strain tfp1, stronger effect = lower value 0.98 | locus YDL192W, strain arf1, stronger effect = lower value 0.977 | locus YDR001C, strain nth1, stronger effect = lower value 1.02 | locus YDR069C, strain doa4, stronger effect = lower value 1.02 | locus YDR101C, strain arx1, stronger effect = lower value 0.969 | locus YDR137W, strain rgp1, stronger effect = lower value 0.983 | locus YDR150W, strain NUM1, stronger effect = lower value 0.994 and 0.998 | locus YDR159W, strain sac3, stronger effect = lower value 1.03 | locus YDR162C, strain NBP2, stronger effect = lower value 0.982 | locus YDR195W, strain ref2 1.07 | locus YDR297W, strain sur2, stronger effect = lower value 1.01 | locus YDR318W, strain mcm21, stronger effect = lower value 0.964 | locus YDR334W, strain swr1, stronger effect = lower value 1.01 | locus YDR335W, strain msn5, stronger effect = lower value 1.03 | locus YDR363W, strain ESC2, stronger effect = lower value 1.05 | locus YDR388W, stronger effect = lower value 0.961 | locus YDR392W, strain spt3, stronger effect = lower value 0.999 | locus YDR502C, strain sam2, stronger effect = lower value 0.96 | locus YEL003W, strain gim4, stronger effect = lower value 1.02 | locus YEL037C, strain rad23, stronger effect = lower value 1.02 | locus YEL061C, strain CIN8 (second series), stronger effect = lower value 1.01 | locus YEL061C, strain CIN8, stronger effect = lower value 0.993 | locus YER002W, strain NOP16, stronger effect = lower value 0.972 | locus YER015W, strain faa2, stronger effect = lower value 1.02 | locus YER016W, strain bim1, stronger effect = lower value 1.01 | locus YER110C, stronger effect = lower value 0.979 | locus YER111C, strain swi4, stronger effect = lower value 1.03 | locus YER155C, strain BEM2 (second series), stronger effect = lower value 0.993 | locus YER155C, strain BEM2, stronger effect = lower value 0.985 | locus YER167W, strain BCK2, stronger effect = lower value 0.969 | locus YFR010W, strain ubp6, stronger effect = lower value 1.04 | locus YGL078C, strain dbp3, stronger effect = lower value 0.984 | locus YGL086W, strain mad1, stronger effect = lower value 0.984 | locus YGL167C, strain pmr1, stronger effect = lower value 1.03 | locus YGL173C, strain kem1, stronger effect = lower value 1.03 | locus YGL227W, strain vid30, stronger effect = lower value 1.03 | locus YGL240W, strain doc1, stronger effect = lower value 1.01 | locus YGL248W, strain PDE1, stronger effect = lower value 0.988 | locus YGL253W, strain hxk2, stronger effect = lower value 1.02 | locus YGR078C, strain PAC10, stronger effect = lower value 0.992 and 0.982 | locus YGR135W, strain pre9, stronger effect = lower value 0.968 | locus YGR229C, strain SMI1, stronger effect = lower value 0.978 | locus YGR252W, strain gcn5, stronger effect = lower value 0.916 | locus YHR013C, strain ard1, stronger effect = lower value 0.995 | locus YHR027C, strain rpn1, stronger effect = lower value 1.04 | locus YHR030C, strain SLT2, stronger effect = lower value 0.994 and 0.977 | locus YHR079C, strain IRE1 (second series), stronger effect = lower value 0.975 | locus YHR079C, strain IRE1, stronger effect = lower value 0.964 | locus YHR094C, strain hxt1, stronger effect = lower value 0.98 | locus YHR129C, strain ARP1, stronger effect = lower value 0.981 | locus YHR142W, strain chs7, stronger effect = lower value 1.03 | locus YHR200W, strain rpn10, stronger effect = lower value 0.963 | locus YIL066C, strain RNR3, stronger effect = lower value 0.986 | locus YIL073C, strain SPO22, stronger effect = lower value 0.98 | locus YIL125W, strain kgd1, stronger effect = lower value 0.983 | locus YIR030C, strain dcg1, stronger effect = lower value 0.973 | locus YJL092W, strain hpr5, stronger effect = lower value 1.03 | locus YJL095W, strain BCK1 (second series), stronger effect = lower value 1.01 | locus YJL095W, strain BCK1, stronger effect = lower value 0.958 and 0.976 | locus YJL115W, strain asf1, stronger effect = lower value 1.03 | locus YJL129C, strain trk1, stronger effect = lower value 1.04 | locus YJL134W, strain LCB3, stronger effect = lower value 0.986 | locus YJL154C, strain vps35, stronger effect = lower value 1.02 | locus YJL164C, strain tpk1, stronger effect = lower value 1.02 | locus YJL166W, strain qcr8, stronger effect = lower value 1.02 | locus YJL168C, strain set2, stronger effect = lower value 0.977 | locus YJL187C, strain SWE1 (second series), stronger effect = lower value 0.988 | locus YJR043C, strain POL32, stronger effect = lower value 0.967 | locus YJR066W, strain TOR1, stronger effect = lower value 0.92 | locus YJR075W, strain HOC1, stronger effect = lower value 0.98
